Source: PubChem
An excerpt weighted towards active compounds, which were near 4.6% of everything screened.
hcDAF-12 act = activates DAF-12 receptor from parasite H. contortus; HEK293 hcDAF-12 lit1-tk-luc reporter, luminescence; 0% DMSO, 100% Δ7-dafachronic acid; activation, % at 6.8 µM; 370,000 compounds, 1.4% hits; AID 652067;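 active = activation above the mean of all tested compounds plus 3 SD, cut at about 5.5% in these data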;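 note: 100% = response to 3 µM Δ7-dafachronic acid high control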
DAX1 inh-1 = DAX1 (NR0B1) inhibition, primary screen | HEK293T StAR-luciferase reporter, SF-1/DAX-1 repression relief | inhibition, % at 6.8 µM | 370,000 compounds, 1.1% hits | AID 652010;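 active = inhibition above the mean over all tested compounds plus 3 SD, cut at about 3.6% in these data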;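 note: 0% = DAX-1 cells with DMSO and 100% = cells lacking DAX-1 with DMSO; higher inhibition means more luminescence from relief of DAX-1 repression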
hgDAF12 agonist = hgDAF-12 agonism, primary luciferase screen. activation, % at 6.8 µM. HEK293 GAL4-hgDAF12 UAS-luciferase reporter, agonist luminescence; normalized to butyrate control. 370,000 compounds, 1.8% hits;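 active = activation above a cutoff set at the mean of all screened compounds plus 3 SD, cut at about 10% in these data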;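 note: 0% = DMSO wells and 100% = sodium butyrate wells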
ssDAF-12 act = activators of S. stercoralis DAF-12 nuclear receptor | activation, % at 6.8 µM | 370,000 compounds, 1% hits | HEK293 ssDAF-12/GRIP1 lit1-tk-luc reporter, luminescence; % of 3 µM dafachronic acid response;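 active = activation above the mean over all tested compounds plus 3 SD, cut at about 0.9% in these data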;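 note: 0% = DMSO-only wells and 100% = 3 µM delta7-dafachronic acid wells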
Wee1 degr inh = human Wee1 degradation inhibition, primary screen; 220,000 compounds, 1.2% hits; reporter increase, % at 5 µM; HeLa Luc-Wee1K328M stability, luciferase luminescence; 100% = proteasome inhibitor MG132 effect;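 active = activation above the mean of all tested compounds plus 3 SD, set per screening run, cut at about 8.8% in these data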;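 note: cells exposed to compound for 20 h before luminescence read; 0% = DMSO alone and 100% = MG132 at 30 µM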
Target sequence (P30291 whole entry K328M): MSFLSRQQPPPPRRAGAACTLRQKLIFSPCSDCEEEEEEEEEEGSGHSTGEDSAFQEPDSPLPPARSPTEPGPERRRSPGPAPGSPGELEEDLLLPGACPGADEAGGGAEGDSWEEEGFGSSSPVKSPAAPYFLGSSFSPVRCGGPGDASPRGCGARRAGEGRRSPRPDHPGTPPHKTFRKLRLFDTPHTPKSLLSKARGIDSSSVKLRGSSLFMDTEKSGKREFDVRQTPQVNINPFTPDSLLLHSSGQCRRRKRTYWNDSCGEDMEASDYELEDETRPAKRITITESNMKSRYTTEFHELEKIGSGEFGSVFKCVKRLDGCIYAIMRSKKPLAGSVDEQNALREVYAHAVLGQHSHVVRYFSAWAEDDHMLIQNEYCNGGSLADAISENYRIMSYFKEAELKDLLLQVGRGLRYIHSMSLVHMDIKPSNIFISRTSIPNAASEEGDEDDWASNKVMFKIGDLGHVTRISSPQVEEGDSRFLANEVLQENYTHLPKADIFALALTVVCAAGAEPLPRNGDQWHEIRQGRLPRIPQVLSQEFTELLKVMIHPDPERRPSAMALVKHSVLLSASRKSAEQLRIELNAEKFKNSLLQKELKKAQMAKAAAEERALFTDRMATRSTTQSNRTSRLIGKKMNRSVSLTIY
DAX1 inh-2 = inhibits human nuclear receptor DAX1. HEK293 Gal4-DAX1 luciferase reporter, luminescence. P51843. 340,000 compounds, 0.99% hits. inhibition, % at 6.75 µM;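 active = inhibition above the mean over all tested compounds plus 3 SD, cut at about 4.2% in these data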;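 note: 0% = DAX1-transfected cells with DMSO and 100% = empty-vector control cells with DMSO; inhibition shows as a rise in luminescence from relieved DAX1 repression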
* hit, by the source's call; x = no result shown.

SMILES	hcDAF-12 act	DAX1 inh-1	hgDAF12 agonist	ssDAF-12 act	Wee1 degr inh	DAX1 inh-2
COc1ccc(NC(=S)Nn2cnnc2)cc1OC	-0.4	-0.8	-3.1	-2.2	-1.5	6.4*
Cc1ccc(Cn2cc(CN3CC(N4CCN(CCO)CC4)CS3(=O)=O)nn2)cc1 (centres undefined)	1.1	4.2*	-1.6	-1.6	x	x
COC(=O)[C@H](CC(C)C)NC(=O)Cn1cnc(C(=O)Nc2ccc(C)c(C)c2)n1	2.4	0.8	8.9	0.6	x	-0.2
CCOC(=O)c1cnc2cc(-c3ccc(Br)cc3)nn2c1C	-0.9	0.4	5.4	-1.2	x	1.8
Cc1[nH]c2ccccc2c1/C=N/NC(=O)c1cccc(Br)c1	x	x	x	x	x	1.5
CCCCCOc1ccc(/C=C/c2c([N+](=O)[O-])c(=O)n(C)c(=O)n2C)cc1	-1.5	0.1	1.4	-1.2	x	2.5
COc1ccc(/C=N/NC(=S)Nc2c(C)n(C)n(-c3ccccc3)c2=O)cc1OC	-0.9	0.1	-0.2	-1.3	-1.4	5.4*
CCOC(=O)c1sc(NC(=S)NC(=O)C23CC4CC(CC(C4)C2)C3)cc1C	-1.2	0.0	1.4	-0.7	9.4*	1.5
O=C(Nc1ccc2c(c1)OCO2)Nc1ccc(F)cc1F	0.3	2.8	10.8*	-0.5	x	2.4
C=Cn1cc[n+](CC(=O)c2ccc(Br)s2)c1	-0.8	-0.4	4.5	-1.2	x	1.0
Cn1c(=O)c2c(nc(N3CCN(Cc4ccccc4)CC3)n2CCCc2ccccc2)n(C)c1=O	2.5	-0.1	0.8	-0.9	10.0*	-1.0
COCCOC(=O)N1CCCCC1c1cc(C(=O)NCc2ccc(Cl)c(Cl)c2)no1 (centres undefined)	-2.5	-1.8	-0.6	-1.5	x	x
Clc1cccc(CNC2CCC23CCCCC3)c1 (centres undefined)	-1.2	x	2.9	-0.9	x	x
O=C(COC(=O)CCc1c[nH]c2ccccc12)Nc1ccc([N+](=O)[O-])cc1	0.7	-0.7	-2.4	-1.2	0.5	5.2*
C[C@H](O)CNC(=O)c1[nH]cnc1C(=O)N[C@@H](C)c1ccccc1	-1.3	1.2	2.2	-1.0	x	-1.1
Clc1ccccc1CSc1cc2c(nn1)-c1ccccc1CC2	3.9	1.5	11.1*	0.0	5.5	0.7
COc1ccc(-c2cc(C(F)(F)F)n3nc(C(=O)Nc4c(C)n(C)n(-c5ccccc5)c4=O)c(Cl)c3n2)cc1	0.6	-0.9	1.6	-0.8	0.1	-1.9
Nc1ccc(N=Nc2ccccc2)cc1[N+](=O)[O-]	5.6*	1.9	12.1*	3.0*	x	2.1
Cc1ccc(-c2nc3cc(C)c(Br)c(C)n3c2Cc2ccccc2)cc1	5.6*	0.9	9.6	0.5	x	x
CCOn1c(=O)c(-c2ccc(F)cc2)[n+]([O-])c2ccccc21	0.6	0.3	-2.2	-1.1	x	4.8*
O=C(NCC(=O)N1CCN(Cc2ccccc2)CC1)c1ccc(Br)o1	0.2	3.3	0.1	-1.0	x	-0.3
Cc1ccc(S(=O)(=O)NCCC2(C(C)C)CCOC(C)(C)C2)cc1 (centres undefined)	-1.3	0.0	1.0	-1.1	0.3	1.6
CCOC(=O)c1sc(NC(=S)NC(=O)C2CC2)cc1C	0.5	0.0	-2.3	-1.6	-2.4	-1.4
COc1ccc(Cl)cc1-c1nc(SCC(=O)NC(C)C(C)C)n[nH]1 (centres undefined)	-0.8	0.1	0.4	-1.6	2.4	7.3*
CCCCn1c(N)c(N(CC(C)C)C(=O)c2ccc(S(=O)(=O)N(CC)c3ccccc3)cc2)c(=O)[nH]c1=O	1.0	-0.2	-2.3	1.4*	x	1.4
SMILES	hcDAF-12 act	DAX1 inh-1	hgDAF12 agonist	ssDAF-12 act	Wee1 degr inh	DAX1 inh-2
O=C(NCCCn1ccnc1)c1cc(-c2cccc(O)c2)on1	1.3	1.5	9.7	0.3	2.8	4.7*
CC(C)Nc1nc(SC(C)C(=O)Nc2ccccc2)nc(N(C)C)n1 (centres undefined)	-1.9	-0.3	-0.4	-1.4	10.3*	-1.2
Cc1cccc(NC(=O)CSc2nc3ccccc3o2)c1	3.3	1.3	12.7*	-0.2	3.8	2.3
CCCCCCCCN1C(=O)[C@@H](CC(=O)NCCc2ccccc2OC)C[C@@]2(C(=O)OC)C1=C[C@H](COCc1ccccc1)O[C@@H]2C	-2.2	0.3	-1.7	-0.7	x	x
CC(C)c1ccccc1NS(=O)(=O)N(C)C	0.0	-0.4	0.7	-0.7	1.5	1.2
CCC(=O)N1N=C(c2ccc(NS(C)(=O)=O)cc2)CC1c1ccc(N(C)C)cc1 (centres undefined)	1.1	0.5	13.0*	-1.4	3.6	-0.5
COc1cc(NS(=O)(=O)c2ccc(N/C=C\C(=O)c3ccc(F)cc3)cc2)nc(OC)n1	6.4*	2.5	3.8	0.1	2.8	1.1
CC1Cc2cc(C(=O)O)ccc2O1 (centres undefined)	-0.3	0.4	0.9	-0.9	-0.6	1.7
CCOc1ccc(-c2cc(N3C(=O)Nc4ccccc4N3O)n[nH]2)cc1	3.4	-1.2	3.0	-0.8	-1.9	0.7
O=C1CCCC/C1=C\Nc1ccc(Cl)cn1	-1.4	0.3	0.0	-1.0	2.8	4.3*
O=c1c(-c2c(O)cc(O)c3c(=O)cc(-c4ccc(O)cc4)oc23)c(-c2ccc(O)cc2)oc2cc(O)cc(O)c12	-2.3	-0.7	-3.4	-1.1	x	2.3
C[C@@H]1CCCCO[C@@H](CN(C)C(=O)c2ccncc2)[C@@H](C)CN([C@H](C)CO)C(=O)c2cc(NC(=O)Cc3ccccc3)ccc2O1	0.3	-0.9	11.3*	-1.4	x	0.8
O=C(NC1CCCCC1)N1CCc2ccccc2C1	1.6	2.2	12.9*	-1.1	6.8	1.3
COc1cc(CNC(=O)c2ccc3c(c2)S(=O)(=O)c2ccccc2C3=O)cc(OC)c1	-0.8	1.0	-4.0	-1.2	x	0.4
C#CCOC(=O)C[N+](C)(C)CC#Cc1ccccc1	-0.6	-0.1	5.5	-0.8	3.6	8.6*
CC(C)C[C@@H]1COc2cc(NCCO)ccc2S(=O)(=O)N1	1.6	0.7	0.4	0.1	x	x
Cn1cc(Br)c(C(=O)Nc2sc3c(c2C#N)CCC3)n1	-0.7	-0.8	1.6	-1.2	10.3*	x
CCC(=O)Nc1ccc(NC(=O)c2oc3ccccc3c2C)cc1	-6.9	-0.9	-9.4	-3.1	x	-1.4
COC(=O)c1[nH]c2ccccc2c1NS(=O)(=O)c1ccc(F)c(C)c1	-0.4	-1.4	-2.8	-1.2	-1.6	0.0
CCc1ccccc1NC(=O)c1cc(-c2cccc(O)c2)on1	-2.1	1.1	11.1*	-0.9	-0.2	2.2
COc1cc(C(C)=O)ccc1OCC(=O)NCc1ccccc1CN1CCCC1	-0.8	1.3	0.5	0.1	x	0.7
CCCCN1C(=O)C(CC(=O)NC2CC2)CC(C(=O)N(CC)CC)=C1C (centres undefined)	-1.1	0.4	-0.5	-1.3	x	1.0
COc1ccc(C(=O)COC(=O)c2cccnc2Cl)c(OC)c1	0.4	1.4	12.6*	-0.6	-0.9	2.0
CCN1C(=O)CCN(C2CCCC2)c2nc(Nc3ccc(C(=O)NC4CCN(C)CC4)cc3OC)ncc21	4.0	1.3	-3.8	0.6	x	8.2*
